Reference: PubChem BioAssay (NCI)
“And” between values parts separate entries of the source, which are not always exact repeats. Equal values may be shown once. About 79,000 compounds went through this panel and 15% of them were active in at least one assay; those are over-represented in the sample as a whole. More than one record can exist for a structure, and the calls need not agree. The source made the active and inactive calls. No stated cut-off is given here; in the data, active means growth inhibition above about 70%; inactive means the rest.

Tests used:
[1] = NCI Yeast Anticancer Drug Screen. Data for the rad50 strain (AID 155);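 further: 0% = growth of vehicle-only cultures of the same strain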; conditions: S. cerevisiae rad50 strain growth inhibition, stronger effect = higher value
Procedure, shortened: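 DNA repair mutant yeast, compound exposure, growth read-out; inhibition is taken relative to vehicle.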

[2] = NCI Yeast Anticancer Drug Screen. Data for the mec2-1 strain (AID 157); conditions: S. cerevisiae mec2-1 strain, stronger effect = higher value
Procedure, shortened: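 Each compound was tested on mec2-1 yeast, a strain altered in DNA damage repair or cell cycle control. Growth inhibition is reported relative to vehicle.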

[3] = NCI Yeast Anticancer Drug Screen. Data for the sgs1 mgt1 strain (AID 161);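 further: 0% = growth of cultures given vehicle only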; conditions: S. cerevisiae sgs1 mgt1 strain, stronger effect = higher value
Procedure, shortened: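 Genetically altered yeast, compound exposure, growth inhibition relative to vehicle.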

[4] = NCI Yeast Anticancer Drug Screen. Data for the cln2 rad14 strain (AID 165);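 further: 0% = growth equal to vehicle treated cultures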; conditions: S. cerevisiae cln2 rad14 strain, stronger effect = higher value
Procedure, shortened: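 Test compounds were added to cln2 rad14 yeast cultures; inhibition of growth was then determined by comparison with vehicle treatment.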

[5] = NCI Yeast Anticancer Drug Screen. Data for the bub3 strain (AID 167); conditions: S. cerevisiae bub3 mutant strain, stronger effect = higher value
Procedure, shortened: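 In this screen, a yeast mutant lacking normal mitotic checkpoint function is challenged with compound. Relative growth versus vehicle gives the inhibition value.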

[6] = NCI Yeast Anticancer Drug Screen. Data for the rad50EPP+ strain (AID 151);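 further: 0% = growth of vehicle-treated control cultures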; conditions: S. cerevisiae rad50 mutant strain, stronger effect = higher value
Procedure, shortened: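 Genetically defined yeast (rad50EPP+, DNA damage repair alteration) is grown with compound, and inhibition of growth is expressed relative to vehicle-treated controls.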

[7] = NCI Yeast Anticancer Drug Screen. Data for the mgt1 strain (AID 153); conditions: S. cerevisiae mgt1 mutant growth inhibition, stronger effect = higher value
Procedure, shortened: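 In the mgt1 strain, test compounds were added and growth inhibition was determined relative to vehicle-treated controls.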

[8] = NCI Yeast Anticancer Drug Screen. Data for the rad14 strain (AID 159);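 further: 0% = growth of vehicle-treated control cultures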; conditions: S. cerevisiae rad14 strain growth inhibition, stronger effect = higher value
Procedure, shortened: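 DNA repair-defective yeast, compound-exposed; % growth inhibition derived by comparison with vehicle-treated controls.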

[9] = NCI Yeast Anticancer Drug Screen. Data for the CLN2oe strain (AID 163);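 further: 0% = growth of vehicle-only control cultures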; conditions: S. cerevisiae CLN2oe strain, stronger effect = higher value
Procedure, shortened: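 First, the altered yeast strain was treated with each compound; second, its growth was measured; finally, inhibition was derived by comparison with vehicle controls.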

[10] = NCI Yeast Anticancer Drug Screen. Data for the wt2 strain (AID 169);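 further: 0% = growth of vehicle-treated yeast cultures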; conditions: S. cerevisiae wt2 strain growth inhibition, stronger effect = higher value
Procedure, shortened: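 The panel's yeast strains carry defined changes in DNA repair or cell cycle genes. Each strain is grown with compound, and growth loss is scored relative to vehicle.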

[11] = NCI Yeast Anticancer Drug Screen. Data for the mlh1 strain (AID 171);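 further: 0% = growth of vehicle-treated control cultures of the same strain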; conditions: S. cerevisiae mlh1 strain growth inhibition, stronger effect = higher value
Procedure, shortened: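 Inhibition values reflect reduced yeast growth in the presence of compound, referenced to vehicle controls, using a strain chosen for its alteration in DNA repair or cell cycle control.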

[12] = NCI Yeast Anticancer Drug Screen. Data for the sgs1 strain (AID 173);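 further: 0% = growth of vehicle-only control cultures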; conditions: S. cerevisiae sgs1 mutant, stronger effect = higher value
Procedure, shortened: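 Vehicle-treated cultures served as reference for growth inhibition of a yeast strain altered in DNA damage repair or cell cycle control after compound exposure.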

[13] = NCI Yeast Anticancer Drug Screen. Data for the mlh1 rad18 strain (AID 175); conditions: S. cerevisiae mlh1 rad18 strain growth inhibition, stronger effect = higher value
Procedure, shortened: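 Inhibition values reflect reduced growth of mutant yeast versus vehicle-treated controls following compound exposure; the mutations affect DNA damage repair.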

[14] = NCI Yeast Anticancer Drug Screen. Data for the rad18 strain (AID 177); conditions: S. cerevisiae rad18 mutant growth inhibition, stronger effect = higher value
Procedure, shortened: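 Steps: expose repair-mutant yeast to compound; measure growth; express as inhibition relative to vehicle control.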

[15] = at 5.0 µM (retest, dose inferred, filed as 0.5)
[16] = at 50.0 µM (retest, dose inferred, filed as 5.0)

## Cc1ccc(C(=O)CCl)c(C)c1
[1]; [15]
  growth inhibition: 11% (inactive) and 16% (inactive)
[1]; [16]
  growth inhibition: 99% (active) and 94% (active)
[1]; at 50.0 µM
  growth inhibition: 96.4% (active) and 87.7% (active)
[2]; [15]
  growth inhibition: 23% (inactive) and 18% (inactive)
[2]; [16]
  growth inhibition: 99% (active) and 92% (active)
[2]; at 50.0 µM
  growth inhibition: 98.2% (active) and 91.6% (active)
[3]; [15]
  growth inhibition: 25% (inactive) and 11% (inactive)
[3]; [16]
  growth inhibition: 99% (active) and 55% (inactive)
[3]; at 50.0 µM
  growth inhibition: 94.7% (active) and 96.1% (active)
[4]; [15]
  growth inhibition: 15% (inactive) and 17% (inactive)
[4]; [16]
  growth inhibition: 97% (active) and 83% (active)
[4]; at 50.0 µM
  growth inhibition: 87.3% (active) and 71.6% (active)
[5]; [15]
  growth inhibition: 8% (inactive) and 2% (inactive)
[5]; [16]
  growth inhibition: 99% (active) and 97% (active)
[5]; at 50.0 µM
  growth inhibition: 91.8% (active) and 90.2% (active)

## CN(C)CCC(C(=O)C(Br)Br)(c1ccccc1)c1ccccc1
[6]; at 1.2 µM
  growth inhibition: -2% (inactive)
[6]; at 3.7 µM
  growth inhibition: -5% (inactive)
[6]; at 11.0 µM
  growth inhibition: -1% (inactive)
[6]; at 33.0 µM
  growth inhibition: 21% (inactive)
[6]; at 100.0 µM
  growth inhibition: 72% (active)
[7]; at 1.2 µM
  growth inhibition: -1% (inactive)
[7]; at 3.7 µM
  growth inhibition: 0% (inactive)
[7]; at 11.0 µM
  growth inhibition: 96% (active)
[7]; at 33.0 µM
  growth inhibition: 99% (active)
[7]; at 100.0 µM
  growth inhibition: 99% (active)
[1]; at 1.2 µM
  growth inhibition: 0% (inactive)
[1]; at 3.7 µM
  growth inhibition: 12% (inactive)
[1]; [15]
  growth inhibition: 16% (inactive)
[1]; at 11.0 µM
  growth inhibition: 82% (active)
[1]; at 33.0 µM
  growth inhibition: 99% (active)
[1]; [16]
  growth inhibition: 99% (active)
[1]; at 50.0 µM
  growth inhibition: 98.8% (active)
[1]; at 100.0 µM
  growth inhibition: 99% (active)
[2]; at 1.2 µM
  growth inhibition: 3% (inactive)
[2]; at 3.7 µM
  growth inhibition: 2% (inactive)
[2]; [15]
  growth inhibition: 16% (inactive)
[2]; at 11.0 µM
  growth inhibition: 96% (active)
[2]; at 33.0 µM
  growth inhibition: 99% (active)
[2]; [16]
  growth inhibition: 38% (inactive)
[2]; at 50.0 µM
  growth inhibition: 99.3% (active)
[2]; at 100.0 µM
  growth inhibition: 100% (active)
[8]; at 1.2 µM
  growth inhibition: 7% (inactive)
[8]; at 3.7 µM
  growth inhibition: 30% (inactive)
[8]; at 11.0 µM
  growth inhibition: 95% (active)
[8]; at 33.0 µM
  growth inhibition: 99% (active)
[8]; at 100.0 µM
  growth inhibition: 99% (active)
[3]; [15]
  growth inhibition: 40% (inactive)
[3]; [16]
  growth inhibition: 99% (active)
[3]; at 50.0 µM
  growth inhibition: 97.3% (active)
[9]; at 1.2 µM
  growth inhibition: 0% (inactive)
[9]; at 3.7 µM
  growth inhibition: 12% (inactive)
[9]; at 11.0 µM
  growth inhibition: 74% (active)
[9]; at 33.0 µM
  growth inhibition: 99% (active)
[9]; at 100.0 µM
  growth inhibition: 98% (active)
[4]; [15]
  growth inhibition: 19% (inactive)
[4]; [16]
  growth inhibition: 99% (active)
[4]; at 50.0 µM
  growth inhibition: 99.1% (active)
[5]; at 1.2 µM
  growth inhibition: -6% (inactive)
[5]; at 3.7 µM
  growth inhibition: 0% (inactive)
[5]; [15]
  growth inhibition: -69% (inactive)
[5]; at 11.0 µM
  growth inhibition: 94% (active)
[5]; at 33.0 µM
  growth inhibition: 99% (active)
[5]; [16]
  growth inhibition: 98% (active)
[5]; at 50.0 µM
  growth inhibition: 99.5% (active)
[5]; at 100.0 µM
  growth inhibition: 99% (active)
[10]; at 1.2 µM
  growth inhibition: 0% (inactive)
[10]; at 3.7 µM
  growth inhibition: 2% (inactive)
[10]; at 11.0 µM
  growth inhibition: 73% (active)
[10]; at 33.0 µM
  growth inhibition: 99% (active)
[10]; at 100.0 µM
  growth inhibition: 99% (active)
[11]; at 1.2 µM
  growth inhibition: 2% (inactive)
[11]; at 3.7 µM
  growth inhibition: 1% (inactive)
[11]; at 11.0 µM
  growth inhibition: 61% (inactive)
[11]; at 33.0 µM
  growth inhibition: 99% (active)
[11]; at 100.0 µM
  growth inhibition: 100% (active)
[12]; at 1.2 µM
  growth inhibition: -1% (inactive)
[12]; at 3.7 µM
  growth inhibition: 17% (inactive)
[12]; at 11.0 µM
  growth inhibition: 94% (active)
[12]; at 33.0 µM
  growth inhibition: 99% (active)
[12]; at 100.0 µM
  growth inhibition: 99% (active)
[13]; [15]
  growth inhibition: 33% (inactive)
[13]; [16]
  growth inhibition: 99% (active)
[13]; at 50.0 µM
  growth inhibition: 99% (active)
[14]; at 1.2 µM
  growth inhibition: 2% (inactive)
[14]; at 3.7 µM
  growth inhibition: 11% (inactive)
[14]; at 11.0 µM
  growth inhibition: 88% (active)
[14]; at 33.0 µM
  growth inhibition: 99% (active)
[14]; at 100.0 µM
  growth inhibition: 99% (active)
